This note sets out measurements from PubChem BioAssay.

In experiment [1] the test system is Wnt5a (protein binding on small-molecule microarray). In words: small molecules binding Wnt5a protein – biophysical, small-molecule microarray, 635/667 nm fluorescence, primary screen (AID 1142).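 Further: fluorescence read at 667 nm with signal to noise per printed feature.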 The settings on record: 635 nm fluorescence, higher = more signal.
The nature of experiment [2]: ATP-based viability of Huh7 replicon cells – cell-based, CellTiter-Glo luminescence, basal, 48 h, cytotoxicity control for HCV replication inhibitor project, primary screen (AID 1143).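 Further: Huh7 hepatoma cells carrying a hepatitis C replication reporter with no stimulus; test concentration not given here.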 The note with it: higher = more signal, called active from +8 up or from −8 down. A general note: A replicon is a self-replicating genome or part of one, used to study replication in cells.

Experiment [3] can be described thus: Pseudomonas biofilm growth suppression – PAO1 strain, BacTiter-Glo luminescence, LB-PBS, primary screen (AID 1144). The note with it: P. aeruginosa PAO1 biofilm, 12 h, higher = more signal.
A short description of experiment [4]: basal CRE-LacZ reporter activity in PC12 – cell-based, unstimulated, primary screen (AID 1145). The settings on record: no forskolin, luminescence, 4.5 h, higher = more signal, called active from +8 up or from −8 down.
A short description of experiment [5]: forskolin-driven CRE-LacZ activity in PC12 – cell-based, CRE-LacZ reporter, forskolin-stimulated, primary screen (AID 1146).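 Further: PC12 cells with 6xCRE LacZ reporter stimulated by forskolin 10 µM; beta-galactosidase reporter signal reflecting CREB driven transcription.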 The settings on record: luminescence, 4.5 h, higher = more signal, called active from +8 up or from −8 down.
Experiment [6] deals with Streptavidin (Streptomyces avidinii) (UniProt P22629). The experiment is described as follows: compounds binding control protein streptavidin – biophysical, small-molecule microarray, 635/667 nm fluorescence, artefact control for SMM compound annotation, primary screen (AID 1147).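 Further: signal reflects streptavidin binding to arrayed compounds as a control protein.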 The note with it: higher = more signal.
A short description of experiment [7]: probe aInhba binding on compound microarray – biochemical, small-molecule microarray, 635/667 nm fluorescence, primary screen (AID 1148).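 Further: score merges 667nm spot fluorescence with signal-to-noise for antibody binding to printed compounds.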 The note with it: higher = more signal.
Experiment [8] concerns the target Torsin-1A (Homo sapiens) (UniProt O14656). In words: TOR1A wild-type binding on microarray – cell lysate, small-molecule microarray, lysate, 635/667 nm, primary screen (AID 1149). The settings on record: COS7 hTOR1A-WT lysate, 635 nm fluorescence, higher = more signal.
For experiment [9] the target is unchanged. The experiment is described as follows: torsin A mutant lysate binding on microarrays – cell lysate, small-molecule microarray, COS7 lysate, 635/667 nm fluorescence, primary screen (AID 1150).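 Further: score pools 667 nm emission and signal to noise measuring lysate protein binding.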 The settings on record: COS7 hTOR1A mutant lysate, 635 nm fluorescence, higher = more signal.
The test system of experiment [10] is Sonic hedgehog protein (Shh). In words: Sonic hedgehog microarray binding compounds – biochemical, small-molecule microarray, 635/667 nm fluorescence, primary screen (AID 1151).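 Further: Shh protein binding to compounds spotted on small-molecule microarray slides; score combines spot fluorescence intensity with signal-to-noise across triplicate slides.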 The settings on record: 635 nm fluorescence, higher = more signal.

The source made the active and inactive calls. Unless noted, how the calls were made is not given here.

Chain of Streptavidin (Streptomyces avidinii) (P22629 whole entry, looked up): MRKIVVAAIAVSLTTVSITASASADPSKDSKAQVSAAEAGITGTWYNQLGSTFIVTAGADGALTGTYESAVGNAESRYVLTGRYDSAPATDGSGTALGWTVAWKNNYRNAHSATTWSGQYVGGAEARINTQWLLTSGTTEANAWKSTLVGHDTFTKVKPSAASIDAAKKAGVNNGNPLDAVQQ
Chain of Torsin-1A (Homo sapiens) (O14656 whole entry, looked up): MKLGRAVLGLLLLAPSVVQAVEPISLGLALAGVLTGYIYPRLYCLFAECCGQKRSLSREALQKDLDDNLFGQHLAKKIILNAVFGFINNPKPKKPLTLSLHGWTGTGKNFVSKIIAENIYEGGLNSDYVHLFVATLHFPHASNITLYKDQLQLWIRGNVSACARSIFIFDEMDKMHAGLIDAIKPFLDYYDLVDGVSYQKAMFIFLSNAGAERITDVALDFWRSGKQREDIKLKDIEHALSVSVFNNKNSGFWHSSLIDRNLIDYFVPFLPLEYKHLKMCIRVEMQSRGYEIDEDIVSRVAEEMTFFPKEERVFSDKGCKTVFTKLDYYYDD

Consider `COc1ccc([Si](C)(C)[C@H]2[C@H](CC(=O)N(CCO)Cc3ccccc3)O[C@@]3(C(=O)N(Cc4cccc(N5C(=O)c6cccc7cccc5c67)c4)c4ccccc43)[C@@H]2C)cc1`, for which the composite z-score is 0.353 in experiment [1]; 0.544 in experiment [6]; -0.101 in [7]; 0.871 in [8]; 0.27 in [9]; 1.61 in experiment [10]. Also, the z-score was -4.87 (inactive) in [2], -0.188 (inactive) in [3], 1.09 (inactive) in [4] and -1.14 (inactive) in [5].
In the case of `O=C1O[C@@H](c2ccccc2)[C@@H](c2ccccc2)N2[C@@H](c3ccc(O)cc3)[C@]3(C(=O)Nc4ccc(C#CCCO)cc43)[C@@H](C(=O)O)[C@H]12`, the composite z-score in [1] was 0.13; in [6], 1.47; in experiment [7], 1.47; in experiment [8], 0.0458; in [9], -0.0978; in [10], -0.3. Further, the z-score in [2] is 0.457 (inactive); in experiment [3], -0.682 (inactive); in experiment [4], 0.0921 (inactive); in [5], -0.31 (inactive).
Regarding `C=CC[C@@]1(C(=O)NCCN2CCOCC2)N=C(c2ccc(OCCCO)cc2)O[C@@H]1c1ccccc1CN=[N+]=[N-]`, the composite z-score was 0.13 in experiment [1]; 0.349 in experiment [6]; -0.197 in [7]; 0.598 in experiment [8]; 1.16 in [9]; -0.0578 in experiment [10]. The z-score in experiment [2] was -4.2 (inactive); in [3], -0.557 (inactive); in experiment [4], 0.526 (inactive); in experiment [5] it was -1.22 (inactive).
Take `CCOC(=O)C[C@H]1[C@H](OC(=O)c2ccc(C(=O)c3ccccc3)cc2)[C@@H](NC(=O)c2ccc3ccccc3n2)c2cc(OCCCO)ccc2N1C(=O)c1ccc2ccccc2n1`: the composite z-score was 0.211 in experiment [1]; 0.47 in experiment [6]; 0.0778 in experiment [7]; 0.323 in [8]; 0.134 in experiment [9]; -0.0692 in experiment [10]. Moreover, the z-score was 0.0729 (inactive) in experiment [2], -0.754 (inactive) in experiment [3], 2.05 (inactive) in experiment [4] and -1.22 (inactive) in [5].
On to `Cc1ccc(S[C@]2(C(=O)NCC(F)(F)F)CC(=O)N(C3Cc4ccccc4C3)[C@@H]2c2ccc(CO)cc2I)cc1`, for which the composite z-score was -0.465 in experiment [1]; -0.457 in [6]; -0.0471 in experiment [7]; 0.108 in experiment [8]; -0.248 in [9]; -0.703 in experiment [10]. The z-score in experiment [2] is -1.42 (inactive); in experiment [3], -0.46 (inactive); in experiment [4] it was -0.231 (inactive); in [5] it was 0.0489 (inactive).
Turning to `COc1ccc([Si](C)(C)[C@@H]2[C@@H](CCO)O[C@]3(C(=O)N(Cc4ccccc4)c4ccc(N(C=O)c5ccccc5)cc43)[C@H]2C)cc1`, the composite z-score was 0.155 in experiment [1]; -0.0047 in experiment [6]; -0.0762 in experiment [7]; 0.353 in experiment [8]; 0.188 in experiment [9]; 1.26 in [10]. For the same molecule, the z-score in experiment [2] is -5.23 (inactive); in [3], -1.1 (inactive); in experiment [4] it was 4.18 (inactive); in [5], -0.336 (inactive).
As to `COCCOC(=O)N1C(=O)[C@@]2(c3cc(C#Cc4ccc(OC)cc4)ccc31)[C@H](c1ccc(OCCO)cc1)N1[C@H](c3ccccc3)[C@H](c3ccccc3)OC(=O)[C@H]1[C@@H]2C(=O)N1CCc2cc(OC)c(OC)cc2C1`, the composite z-score in [1] is 0.377; in [6], 0.482; in experiment [7] it was -0.0736; in experiment [8], 0.37; in [9] it was 0.454; in experiment [10], 1.85. For the same molecule, the z-score in [2] is -2.85 (inactive); in experiment [3] it was -1.61 (inactive); in experiment [4], -1.15 (inactive); in [5], -1.33 (inactive).
`[N-]=[N+]=NCc1ccccc1C[C@]1(C(=O)NCc2ccccc2)COC(c2ccc(OCCCO)cc2)=N1`: the composite z-score was -0.0113 in experiment [1]; 0.469 in experiment [6]; 0.0301 in experiment [7]; -0.328 in experiment [8]; 0.784 in experiment [9]; -1.13 in experiment [10]. The z-score in experiment [2] is -5.27 (inactive); in experiment [3], 0.664 (inactive); in experiment [4], 1.72 (inactive); in [5], 0.232 (inactive).
Take `O=C1c2ccccc2[C@@]2(Cc3ccccc3N(Cc3ccccc3)C2=O)[C@H](c2ccc(CO)cc2)N1Cc1ccccc1C(F)(F)F`: the composite z-score in experiment [1] is -0.373; in [6], -0.896; in [7] it was -0.128; in experiment [8] it was -0.916; in experiment [9] it was -0.0921; in experiment [10] it was -1.45. The z-score is 0.174 (inactive) in experiment [2], 1.18 (inactive) in experiment [3], -0.116 (inactive) in experiment [4] and 0.172 (inactive) in experiment [5].
For the molecule `C=C(C(=O)CC[C@@H](OC(C)=O)c1ccc(OCCO)cc1)C(C)C`, the composite z-score in experiment [1] is 0.177; in experiment [6] it was -0.41; in [7], -0.148; in [8] it was 0.698; in experiment [9], 1.02; in experiment [10], 0.0191. In addition, the z-score in [2] was 0.118 (inactive); in experiment [3] it was -0.73 (inactive); in experiment [4], 1.68 (inactive); in [5] it was 1.05 (inactive).
`C[C@]1(C(=O)NCC(F)(F)F)c2ccccc2C(=O)N(Cc2cc(F)cc(C(F)(F)F)c2)[C@H]1c1ccc(CO)cc1`: the composite z-score in experiment [1] was 0.0343; in experiment [6] it was -0.388; in [7], -0.128; in experiment [8], 0.135; in experiment [9], 0.527; in experiment [10], 0.394. For the same molecule, the z-score in experiment [2] is -4.86 (inactive); in [3], -0.704 (inactive); in experiment [4] it was 0.324 (inactive); in experiment [5] it was 0.486 (inactive).
With `C=CCNC(=O)[C@H]1[C@@H]2C(=O)O[C@@H](c3ccccc3)[C@@H](c3ccccc3)N2[C@@H](c2ccc(OCCO)cc2)[C@]12C(=O)N(C(=O)OCCOC)c1ccc(C#CC3(O)CCCCCC3)cc12`, the composite z-score in [1] came to 0.558; in experiment [6] it was 0.37; in [7] it was 0.569; in [8], 1.79; in [9], 0.907; in [10], 1.65. Also, the z-score is -2.88 (inactive) in experiment [2], -0.148 (inactive) in experiment [3], 0.761 (inactive) in [4] and 0.309 (inactive) in [5].
Consider `CN1C(=O)C2C=CC(C(O)C3=C[C@H]4C[C@@H](C3)C4(C)C)N(Nc3ccc([N+](=O)[O-])cc3[N+](=O)[O-])C2C1=O` (stereo not given in full), for which the composite z-score was 0.325 in experiment [1]; 1.56 in experiment [6]; 0.421 in [7]; 0.124 in experiment [8]; 0.566 in experiment [9]; 0.0842 in [10]. Besides, the z-score in [2] is -0.119 (inactive); in [3], -0.184 (inactive); in experiment [4], 0.443 (inactive); in experiment [5] it was -0.946 (inactive).
For `CO[C@H]1O[C@H](CO)[C@@H](OC(=O)Nc2ccc(C(F)(F)F)cc2)[C@H](OC(=O)Nc2ccccc2)[C@@H]1OC(=O)Nc1ccccc1`, the composite z-score in experiment [1] was 0.534; in [6], 1.08; in [7], -0.0538; in experiment [8], 0.146; in [9] it was -0.0359; in experiment [10], 0.934. For the same molecule, the z-score in [2] is -3.7 (inactive); in experiment [3], 0.724 (inactive); in experiment [4] it was 0.904 (inactive); in experiment [5], -1.01 (inactive).
